Assay results reported in PubChem BioAssay AID1745849 (National Center for Advancing Translational Sciences (NCATS), 2022).
Among all 2,100 compounds or so, about 320 (15%) were called active. About 52% were inconclusive and are not listed. This is one part of the list. Values without a mark were called inactive. The call rests on the fitted dose curve; in most records, active means well fitted cell-killing curve with a large enough effect; inconclusive means small, poorly fitted or top-dose-only effect, or effect the other way; inactive means flat fitted curve, though single readings scatter.

Experiment: Viability Counterscreen for CMV-Luciferase Assay of Inhibitors of ATXN expression; further: nearly all actives have a fitted effect of over 55% in size
Settings: HEK-293 CMV-luciferase cells viability, protease fluorescence, 24 h; activity change, negative = cytotoxicity: at the top concentration
In short: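 Fluorescence from cleaved Gly-Phe-AFC (25 uM final, 30 min, ex 405/em 540 nm) reported viability, and the luciferase signal of the same CMV-reporter HEK-293 wells was read 5 min after SteadyGlo addition. Dosing lasted 24 hr.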
On the % scale 0 is the no-effect control and ±100 the full control effect; potency means the concentration at half of the fitted maximal effect.

In order of falling “activity change, negative = cytotoxicity” value:
1. COc1ccc2nc(C)cc(NCc3ccc(F)cc3)c2c1  29.7%
2. Nc1ccc(Oc2ccccc2-c2ccccc2)cc1  13.4%
3. O=C(Nc1ccc(Br)cc1)c1cccc(OC(=S)N2CCOCC2)c1  12.8%
4. Cc1cc(C(=O)CN2C(=O)c3ccccc3S2(=O)=O)c(C)n1C(C)C  10.8%
5. COC(=O)c1ccc(C(=O)Nc2cc(Cl)ccc2Cl)cc1NC(=O)c1ccc(N(C)C)cc1  10.5%
6. Cc1cccc(OCCCC(=O)Nc2nccs2)c1  7.55%
7. O=C(C1CCC(CNS(=O)(=O)c2cccc3nsnc23)CC1)N1CC=C(c2ccccc2)CC1 (centres undefined)  7.33%
8. COC(=O)c1ccc(N2CCOCC2)c(NC(=O)Nc2cccc(OC)c2)c1  7.26%
9. O=C1CCCC(O)=C1C=NCc1ccccc1  6.84%
10. CCn1ccnc1CN1CCCC(C(=O)c2ccc3cc(OC)ccc3c2)C1 (centres undefined)  4.36%
11. COc1ccc2c(Cl)c(C(=O)NN)sc2c1  3.31%
12. COc1ccc2c(c1)C(SCC(=O)NCCc1ccc(Cl)cc1)CC(C)(C)O2 (centres undefined)  0.357%
13. CNc1ccccc1C(=O)OC(C)C(=O)Nc1ccc(Cl)cn1 (centres undefined)  -0.359%
14. Cn1c(S(=O)(=O)c2ccc([N+](=O)[O-])cc2)nc(Br)c1Br  -1.8%
15. COc1ccccc1CNc1nc(NCc2ccc(NC(C)=O)cc2)c2sccc2n1  -1.81%
16. O=C(Nc1ccc(NC(=O)c2cccs2)cc1)c1ccc2c(c1)OCO2  -1.89%
17. OC[C@@H]1CN(Cc2ccncc2)C[C@H](n2cnc3c(N4CCN(c5ccccc5)CC4)ncnc32)O1  -2.73%
18. O=C(/C=C/c1ccc(Cl)cc1)Nc1ccc(CN2CCOCC2)cc1  -4.76%
19. COc1ccc(CCCNC(=O)C2Cc3c(-c4cccc(NC(C)=O)c4)ccnc3O2)cc1 (centres undefined)  -5.64%
20. O=C(N/N=C/c1ccccc1O)c1cccc(C(F)(F)F)c1  -7.41%
21. Cc1cccc(/C=N/NC(=O)c2cccc(Cl)c2)n1  -7.6%
22. CCN(Cc1ccccc1)S(=O)(=O)c1ccc(C(=O)Nc2nnc(C3CC3)o2)cc1  -9.39%
23. COc1ccc(CCn2c(C)cc(C(=O)CSc3nc(N)cc(=O)[nH]3)c2C)cc1  -9.76%
24. O=C(NCC1CC1)c1ccc2c(c1)S(=O)(=O)c1cc(Cl)ccc1C2=O  -10.1%
25. CCc1nnc(NC(=O)c2ccc(S(=O)(=O)N(C)c3ccccc3)cc2)o1  -10.5%
26. CC(C)C[C@H](NC(=O)c1[nH]cnc1C(=O)Nc1ccc(CNC(=O)OC(C)(C)C)cc1)C(=O)OCc1ccccc1  -11%
27. CC1CCCCN1S(=O)(=O)c1ccc(C(=O)Nc2nnc(-c3ccccc3Cl)o2)cc1 (centres undefined)  -13.6%
28. COc1ccc(Br)cc1C(=O)Nc1ccccc1N1CCN(C(=O)c2ccccc2)CC1  -13.6%
29. Cc1cccc(OCCn2cc(/C=N/NC(=O)c3ccncc3)c3ccccc32)c1  -14.6%
30. Nc1c(C(=O)NCc2ccccc2)c2nc3ccccc3nc2n1-c1ccc2c(c1)OCO2  -14.7%
31. Cc1[nH]n(-c2ccccc2)c(=O)c1C=Nc1cccc2cccnc12  -15.3%
32. CCN(CC)CCNC(=O)c1ccc(NC(=O)Cc2cccc3ccccc23)cc1  -15.6%
33. COc1ccc(C)cc1Nc1nc(C)nc2sc(C)cc12  -16.3%
34. COc1ccc(CC(N)c2csc(Nc3ccc(C(=O)c4ccccc4)cc3)n2)cc1 (centres undefined)  -18.3%
35. CC(=O)c1ccc(C(=O)Nc2nnc(-c3ccc(Cl)cc3)o2)cc1  -18.4%
36. CN1CCN(C2Cc3cc(Cl)ccc3Sc3cc(F)ccc32)CC1 (centres undefined)  -18.4%
37. COc1ccc(-c2nnc(NC(=O)c3ccc(S(=O)(=O)N4COCC4(C)C)cc3)o2)cc1  -19.2%
38. NC(=O)c1cccc(Nc2nc(C(N)Cc3ccc(C(F)(F)F)cc3)cs2)n1 (centres undefined)  -20.1%
39. COc1cc(Nc2ncc3c(n2)CCN(C(=O)Nc2ccc(C(C)C)cc2)C3)cc(OC)c1OC  -22.1%
40. CCN(CC)S(=O)(=O)c1ccc(N/N=C/c2cc(OC)ccc2O)nc1  -22.1%
41. O=C(CC1NCCc2ccccc21)Nc1ccc(Cl)cc1 (centres undefined)  -23.1%
42. c1nc(CCO[C@H]2CCCCO2)cc2cc3c(cc12)OCO3  -23.6%
43. CC(=O)c1cccc(-c2ccnc3c2CC(C(=O)Nc2ccc(F)c(Cl)c2)O3)c1 (centres undefined)  -24.2%
44. CCOC(=O)COc1ccc(Br)cc1/C=C/c1[nH]c(=O)[nH]c(=O)c1[N+](=O)[O-]  -25.5%
45. C/C(=N\NC(=O)C(C)n1nc(C)c([N+](=O)[O-])c1C)c1ccccc1O (centres undefined)  -26.8%
46. Cc1cc(C2=NNC(=NC3CC3)SC2)c(C)n1-c1ccccc1F  -27.9%
47. O=C(NC(c1ccccc1)c1c(O)ccc2ccccc12)c1ccccc1Cl (centres undefined)  -29.6%
48. O=C(N/N=C/c1cc(Cl)cc([N+](=O)[O-])c1O)c1cccc(S(=O)(=O)N2CCOCC2)c1  -29.7%

With `OC[C@@H]1CN(Cc2ccc(-c3ccccc3)cc2)C[C@H](n2cnc3c(Nc4ccccc4)ncnc32)O1` the Potency was 22.4 µM (active).
For `Oc1[nH]c2ccc(Br)cc2c1N=NC(=S)N1CCOCC1`, the Potency was 1.12 µM (active).
With `CC(=O)Nc1ccc(CNc2nc(NC(C)C)nc3cc(-c4ccccc4)sc23)cc1` the Potency was 25.1 µM (active).
With `CN(c1ccccc1)S(=O)(=O)c1ccc(C(=O)Nc2nnc(-c3ccc(F)cc3)o2)cc1` the Potency was 14.1 µM (active).
In the case of `CCCN(CCC)S(=O)(=O)c1ccc(C(=O)Nc2nnc(-c3cc(OC)cc(OC)c3)o2)cc1`, the Potency is reported as 7.08 µM (active).
In the case of `CC(=O)Nc1cccc(-c2ccnc3c2CC(C)(C(=O)Nc2ccc(Cl)c(C(F)(F)F)c2)O3)c1` (centres undefined), the Potency is reported as 28.2 µM (active).
With `CCCC(=O)NC(c1ccc(OC)cc1)c1c(O)ccc2ccccc12` (centres undefined) the Potency was 10 µM (active).
For `O=C(N/N=C/c1ccc([N+](=O)[O-])o1)c1ccc2c(c1)OCO2`, the Potency was 17.8 µM (active).
In the case of `O=[N+]([O-])c1ccc(/C=N/N=C/c2ccc([N+](=O)[O-])o2)o1`, the Potency is reported as 4.47 µM (active).
For `COc1ccccc1NS(=O)(=O)c1cccc(C(=O)N/N=C/c2ccc([N+](=O)[O-])o2)c1`, the Potency was 10 µM (active).
In the case of `O=C(Nc1nnc(C2CC2)o1)c1ccc(S(=O)(=O)N2CCCc3ccccc32)cc1`, the Potency is reported as 11.2 µM (active).
In the case of `Cc1cccc(/C=C/C(=O)c2ccc([N+](=O)[O-])o2)c1`, the Potency is reported as 3.16 µM (active).
With `COc1ccc2c(c1)CC(N1CCN(C)CC1)c1cc(OC)ccc1S2` (centres undefined) the Potency was 28.2 µM (active).
In the case of `O=c1c2ccccc2sc2c(CO)ccc(NCCN3CCCCC3)c12`, the Potency is reported as 25.1 µM (active).
In the case of `CCN(CC)CCNc1ccc(CO)c2sc3ccccc3c(=O)c12`, the Potency is reported as 25.1 µM (active).
For `Cc1ccc(C(C)C)c(OCc2ccc(C(=O)N/N=C/c3cccc(O)c3O)cc2)c1`, the Potency was 3.98 µM (active).
In the case of `Cc1cccc(N=C2NN=C(c3c(C)[nH]c4ccccc34)CS2)c1`, the Potency is reported as 25.1 µM (active).
For `CN(Cc1ccccc1)C(=O)c1ccc(Nc2nc(C(N)Cc3ccccc3)cs2)nc1` (centres undefined), the Potency was 10 µM (active).
For `COc1ccc(CNc2ncnc3c2[nH]c2ccccc23)cc1`, the Potency was 14.1 µM (active).
In the case of `Cc1[nH]n(-c2cccc3ccccc23)c(=O)c1/C=N/NC(=O)c1cccc([N+](=O)[O-])c1`, the Potency is reported as 11.2 µM (active).
For `CC(NC1=CC(=O)c2cccnc2C1=O)C(O)c1ccccc1` (centres undefined), the Potency was 17.8 µM (active).
For `Fc1ccc2[nH]c3c(N4CCSCC4)ncnc3c2c1`, the Potency was 17.8 µM (active).
With `CCC1=C(CC2NCCc3ccccc32)CC2c3cc(OC)c(OC)cc3CCN2C1` (centres undefined) the Potency was 10 µM (active).
For `CC[C@H]1CN2CCc3cc(OC)c(OC)cc3C2C[C@@H]1C[C@H]1NCCc2cc(OC)c(OC)cc21` (some centres undefined), the Potency was 0.316 µM (active).

In order of falling “activity change, negative = cytotoxicity” value:
1. Cc1ncc(CO)c(/C=N/NC(=O)c2cccc(S(=O)(=O)N3CCCC3)c2)c1O  29.5% [at 57.5 µM]
2. CCC(C)(C)c1ccc(Oc2ccc(N)cc2)cc1  26.6% [at 57.5 µM]
3. CN(CCOc1ccc(Br)cc1)CC(O)COc1ccc(C#N)cc1 (centres undefined)  19.3% [at 57.5 µM]
4. O=C(Oc1c(CN2CCOCC2)cc(Cl)c2cccnc12)c1ccccc1F  18.9% [at 57.5 µM]
5. Clc1c(Cl)c(Cl)c2n[nH]nc2c1Cl  14.6% [at 57.5 µM]
6. O=C(CNC(=O)c1cccc(F)c1)N/N=C/c1cc(Br)ccc1OC(=O)/C=C/c1ccco1  13.1% [at 57.5 µM]
7. CC1(C)Cc2c(ccc3ccccc23)C2=C(C(=O)N3CCCC3)C(=O)C(=O)N21  11.3% [at 57.5 µM]
8. CCc1c(C)nc2ncnn2c1N1CCC(C(=O)Nc2ccc(C)cc2)CC1  10.1% [at 57.5 µM]
9. CCCC(=O)NC(c1ccco1)c1cc(Cl)c2cccnc2c1O (centres undefined)  9.21% [at 57.5 µM]
10. CCN(CC)S(=O)(=O)c1ccc(C(=O)Nc2ccc(Cc3ccncc3)cc2)cc1  3.95% [at 57.5 µM]
11. COc1cc2c(C(=O)N3CCOCC3)c(CSc3ccccc3)n(C)c2cc1Br  3.39% [at 57.5 µM]
12. Cc1nc2cc(NC(=O)CSc3nc4c(C)cccc4cc3C#N)ccc2s1  -1.01% [at 57.5 µM]
13. CCc1ccc(C(O)c2ncc(-c3cccc(C(F)(F)F)c3)[nH]2)cc1 (centres undefined)  -1.52% [at 57.5 µM]
14. CCCc1ccc(O)c(N=Cc2cc(Br)cc(OCC)c2O)c1  -3.44% [at 57.5 µM]
15. CN(C)CCNc1ncnc2c1ncn2[C@H]1CN(Cc2ccc(-c3ccccc3)cc2)C[C@@H](CO)O1  -5.63% [at 57.5 µM]
16. Cc1ccc(OCCn2cc(/C=N/NC(=O)c3ccncc3)c3ccccc32)cc1  -6.17% [at 57.5 µM]
17. CC(C)(C)c1ccc(Oc2ccc(N)cn2)cc1  -8.75% [at 57.5 µM]
18. NNc1ncnc2sc3c(c12)CCC3  -10.3% [at 57.5 µM]
19. Cc1ccc(S(=O)(=O)c2nc(NCc3ccc4c(c3)OCO4)sc2Cl)cc1  -13.9% [at 57.5 µM]
20. CCc1noc(C)c1C(=O)N1CCSC1=Nc1cccc(Cl)c1C  -14.3% [at 57.5 µM]
21. Cc1ccc(Sc2nnc(Cc3ccccc3)c3ccccc23)cc1  -19.3% [at 57.5 µM]
22. COc1cc(OC)cc(-c2cc3nc(C)c(CCC(=O)O)c(C)n3n2)c1  -23.2% [at 57.5 µM]
23. O=C(Nc1ccc(Cc2ccncc2)cc1)c1ccc(S(=O)(=O)N2CCCC2)cc1  -23.7% [at 57.5 µM]
24. Cc1ccccc1N1CCN(Cc2c[nH]c3ccccc23)CC1  -24.1% [at 57.5 µM]
25. NNC(=O)c1sc2cc(C(F)(F)F)cnc2c1-c1cccs1  -26.2% [at 57.5 µM]
26. Cc1ccc(C)c(OCCCC(=O)Nc2nccs2)c1  -27.1% [at 57.5 µM]
27. CN1C(=O)/C(=C/c2ccccc2F)Sc2ccc(C(=O)N3CCCC3)cc21  -30% [at 57.5 µM]
